Compounds without any hit were thinned out: in the full panel of roughly 83,000, 20% have a hit.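 Assay: single dose, 48 h. Readout: percent growth (0 = no net growth; negative = cell death). Active: <10.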 Unmarked numbers belong to inactive results. Calls of active or inactive are those of the source.
Tests used:
Experiment in all cases: NCI-60 one-dose screen, 48 h (100 = growth as untreated, 0 = no growth, -100 = all killed)
Conditions in all cases: 10 µM unless noted
HCT-15 colon = system: HCT-15 colon
HT29 colon = system: HT29 colon
SNB-19 CNS = system: SNB-19 CNS
U251 CNS = system: U251 CNS
PC-3 prostate = system: PC-3 prostate
UACC-62 melanoma = system: UACC-62 melanoma
LOX IMVI melanoma = system: LOX IMVI melanoma
SK-MEL-28 melanoma = system: SK-MEL-28 melanoma
SK-MEL-2 melanoma = system: SK-MEL-2 melanoma
EKVX NSCLC = system: EKVX NSCLC
SN12C renal = system: SN12C renal
UO-31 renal = system: UO-31 renal
TK-10 renal = system: TK-10 renal
ACHN renal = system: ACHN renal
CAKI-1 renal = system: CAKI-1 renal
A498 renal = system: A498 renal
CCRF-CEM leukemia = system: CCRF-CEM leukemia
MOLT-4 leukemia = system: MOLT-4 leukemia
SK-MEL-5 melanoma = system: SK-MEL-5 melanoma

SMILES | growth (HCT-15 colon) | growth (HT29 colon) | growth (SNB-19 CNS) [%] | growth (U251 CNS) | growth (PC-3 prostate) | growth (UACC-62 melanoma) | growth (LOX IMVI melanoma) | growth (SK-MEL-28 melanoma) | growth (SK-MEL-2 melanoma) | growth (EKVX NSCLC) [%] | growth (SN12C renal) | growth (UO-31 renal) | growth (TK-10 renal) | growth (ACHN renal) | growth (CAKI-1 renal) | growth (A498 renal) | growth (CCRF-CEM leukemia) | growth (MOLT-4 leukemia) | growth (SK-MEL-5 melanoma)
CC(C)CSc1nc(NN)c(C#N)c(-c2ccccc2)n1 | 86.6% | 103% | 88.8 | 95.3% | 89.3% | 95.3% | 90.6% | 107% | 101% | 91.4 | 104% | 81.7% | 110% | 92.8% | 90.3% | 69.1% | 97.4% | 104% | 
COc1cccc(CC(C)=C(c2ccc(OCCN3CCCCC3)cc2)c2ccc(OCCN3CCCCC3)cc2)c1 | -68.1% (active) | -77.9% (active) |  | -83.7% (active) | 19.2% | -72.7% (active) | -91.9% (active) | -87.9% (active) | -65.4% (active) | 18 | -42.3% (active) | -92.2% (active) | 32.5% | -88.4% (active) | -46.8% (active) | 8.39% (active) | -31.8% (active) | -34.3% (active) | -96% (active)
COc1ccc(C(=O)N2NC(=O)/C(=C/c3ccc(Br)cc3)N=C2c2ccccc2)cc1 | 94.8% | 93.2% | 87.4 | 72.9% |  | 68.3% | 87.9% | 94.5% |  | 95.7 | 74.1% | 92.8% | 107% | 87.8% | 96.9% | 83.5% |  | 17.3% | 93.8%
COc1ccc(C(=O)N2NC(=O)/C(=C/c3ccc(F)cc3)N=C2c2ccccc2)cc1 | 73% | 94.6% |  | 56.4% | 89.1% | 77.4% | 91.7% | 102% |  | 88.4 | 84.7% | 91.7% | 96.4% | 94.2% | 86.1% | 69.2% |  | 42.4% | 96.1%
COc1ccc(/C=C2\N=C(c3ccccc3)N(C(=O)c3ccccc3O)NC2=O)cc1 | 104% | 104% | 96.6 | 94.2% |  | 82.8% | 95.6% | 109% |  | 88.3 | 86.6% | 95.9% | 97.7% | 103% | 97.9% | 73.6% |  | 48.3% | 101%
CCN(CC)CCCC(C)Nc1c2ccc(Cl)cc2nc2cc(OC)c(OC)cc12 (stereo unspecified) | -22.4% (active) | -23.8% (active) |  | 16.2% | 16.5% | -38% (active) | -53.3% (active) | -74.7% (active) | 48% | 53.7 | 34.3% | -41% (active) | 2.47% (active) | -76.2% (active) | 9.87% (active) | 54.6% | 15.5% | -8.8% (active) | 45.3%
COc1cc(-c2nn(-c3cccc(NC(=O)c4ccc(N5CCOCC5)c(C(F)(F)F)c4)c3)cc2-c2ccncc2)ccc1Cl | 16.7% | -13.3% (active) | 45.1 | 2.49% (active) | 8.17% (active) | 8.35% (active) | 13.7% | 28.4% | -8.84% (active) |  | 31% | 24.6% | 17.8% | 21.3% | 39.9% | -29.7% (active) | 0.907% (active) | 4.07% (active) | 
S=C(S)NCCc1c[nH]c2ccccc12 | 97.2% | 110% | 96.3 | 108% | 91.4% | 88.4% |  | 113% | 99.6% | 100 | 91.8% | 62.8% | 128% | 101% | 81.2% |  | 81.5% | 93.6% | 
Cc1ccc(S(=O)(=O)NCCNc2nccc(-c3c(-c4ccc(O)cc4)nc4sccn34)n2)cc1 | 99.1% | 78.9% | 113 | 104% | 86.5% | 91.4% | 95.7% | 114% | 114% |  | 93.3% | 84% | 121% | 93% | 98.2% | 104% | 86.8% | 59% | 
COc1cc(/C=C/C(=O)N2CCN(C(=O)/C=C/c3cc(OC)c(OC)c(OC)c3)CC2)cc(OC)c1OC | 113% | 109% | 105 | 103% | 102% | 89.1% | 101% |  | 110% | 114 | 102% | 88.5% | 121% | 106% | 119% |  | 98.6% | 95.9% | 
O=S(=O)(NCCCNc1nccc(-n2ccc3cccnc32)n1)c1ccc(Br)cc1 | 102% | 107% |  | 106% | 96.5% | 99.5% | 96.3% | 108% | 108% | 93 | 102% | 107% | 121% | 108% | 94.2% | 102% | 102% | 100% | 101%
COc1cc(/C(C#N)=C/c2ccc3c(c2OC)OCO3)cc2c1OCO2 | 33% | 0.067% (active) | 31.2 | 18.9% | 40.8% | 18.5% | 24.2% | 45.7% |  | 45.9 | 36.6% | 41.7% | 54.3% | 51.6% | 42.9% | 8.92% (active) |  | 50.6% | 
COc1ccc(-n2c(=S)sc3c(Cl)nc(C)nc32)c(OC)c1 | 21% | -7.41% (active) |  | -39.6% (active) | 56.5% | 51.6% | -81.9% (active) | -3.3% (active) | 23.2% | 49.3 | 27% | -36.2% (active) | 45.7% | 56.8% | -41.8% (active) | 110% | -1.34% (active) | -1.97% (active) | 80.1%
C=C1CCC2C(C)(CO)C(O)CCC2(C)C1C/C=C1/C(=O)OCC1Oc1ccccc1C (stereo unspecified) | 55.9% | 42.8% |  | 88.4% | 86.3% | 77.3% | 2.56% (active) | 98% | 87.5% | 101 | 85.9% | 93% | 136% | 91.6% | 95.8% | 108% | 20.3% | 92.5% | 93.6%
COc1cc(-c2nc(-c3nc4ccc(Cl)cc4[nH]3)cc3c2[nH]c2ccccc23)cc(OC)c1OC | 72.8% | 75% | 79.9 | 80.1% | 53.2% | 33.6% | 67.8% | 99.8% | 62% |  | 66.1% | 41.7% | 93.6% | 66.4% | 83.7% | 78% | 46.5% | 34.4% | 
COc1ccc(/C=C\c2cc(OC)c(OC)c(OC)c2)cc1OC(=O)c1cccc(Cn2cc(CCOC(=O)c3cccc(Cn4nnc5c4C(=O)c4ccccc4C5=O)c3)nn2)c1 | 10.5% | 12.2% |  | 23.8% | 22.8% | 45.7% | 21.2% | 58% | 50.9% | 58.3 | 18.9% | 36.6% | 76.4% | 17.2% | 31.2% | -4.1% (active) | 8.91% (active) | 20.7% | -28.8% (active)
C=C1c2nc3ccccc3n2C=C(c2ccc(Cl)cc2)N1Cc1ccccc1 | 78.2% | 77.4% | 85.3 | 90.9% |  | 71% | 90.5% | 147% | 69.7% | 70.8 | 95.1% | 48.2% | 119% | 81.4% | 79% | 84.7% | 78.9% | 58.5% | 79.1%

— PubChem BioAssay (NCI)
